Source: PubChem BioAssay AID434959 (Broad Institute, 2010)
Among all 30,000 compounds or so, about 110 (0.37%) were called active. The sample holds actives, similar compounds and a random draw of the others, so the mix is not that of the screen.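 How the source made its calls: active means delta delta Cp rounded down to an integer at or above 3, about 3 SD of DMSO wells; inactive means the rest.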

Assay: inhibitors of YB-1 gene expression, primary screen, cell-based, fluorescence (AID 434959);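 further: higher means less YB-1 transcript or more CDIP transcript relative to DMSO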
Settings: U2OS, qRT-PCR YB-1 vs CDIP delta delta Cp, 16 h; stronger effect = higher value; zero = DMSO, each unit about twofold

Delta Cp (YB-1 minus CDIP), active:
NC(=S)c1cnn2c(C(F)(F)F)cc(C(F)(F)F)nc12 9.53

Delta Cp (YB-1 minus CDIP), inactive:
CC1=COC(O[C@@H]2O[C@H](CO)[C@@H](O)[C@H](O)[C@H]2O)C2C1CC(O)C2CO (stereo not given in full) -0.367
C[C@@H]1CN([C@@H](C)CO)C(=O)c2cc(N(C)C)ccc2O[C@H]1CN(C)Cc1ccc(C(F)(F)F)cc1 -0.101
COc1ccc(S(=O)(=O)Nc2ccc3c(c2)CC(=O)N([C@H](C)CO)C[C@@H](C)[C@@H](CN(C)S(=O)(=O)c2ccc(F)cc2)O3)cc1 0.215
C[C@H](CO)N1C[C@H](C)[C@H](CN(C)C(=O)NC2CCCCC2)Oc2c(NC(=O)c3nc4ccccc4s3)cccc2C1=O 0.116
O=C(N/N=C/c1ccc(Oc2ccccc2)cc1)c1ccccn1 -0.417
C[C@H]1CN([C@@H](C)CO)C(=O)Cc2cc(NC(=O)Cn3cnnn3)ccc2O[C@H]1CN(C)Cc1ccc(C(=O)O)cc1 -0.00589
C[C@H]1CN([C@@H](C)CO)C(=O)Cc2cc(NS(C)(=O)=O)ccc2O[C@@H]1CN(C)S(=O)(=O)c1ccc(Cl)cc1 0.259
C[C@@H]1CN([C@@H](C)CO)C(=O)c2cc(NC(=O)c3ccncc3)ccc2O[C@H]1CN(C)S(=O)(=O)c1ccc(Cl)cc1 -0.0147
Cc1noc(C)c1S(=O)(=O)Nc1ccc2c(c1)C(=O)N([C@@H](C)CO)C[C@H](C)[C@H](CN(C)C(=O)Nc1ccc(C(F)(F)F)cc1)O2 -0.372
C[C@H]1CN([C@@H](C)CO)C(=O)CCCn2cc(nn2)CO[C@@H]1CN(C)S(=O)(=O)c1ccc(-n2cccn2)cc1 -0.848
COC(=O)CCCCCCC(=O)N/N=C/c1ccc(C(=O)O)cc1 -0.219
CCCN(C)C[C@@H]1OCCCC[C@@H](C)Oc2ccc(NC(=O)CCCN(C)C)cc2C(=O)N([C@H](C)CO)C[C@@H]1C -0.0474
C[C@@H]1CN([C@H](C)CO)C(=O)c2cccc(NC(=O)Nc3ccc4c(c3)OCO4)c2O[C@@H]1CN(C)Cc1ccccc1 -0.407
Cc1ccoc1CC[N+](C)(C)C -0.0929
COc1ccc(-c2cnc3c(c2)C(=O)N([C@H](C)CO)C[C@H](C)[C@H](CN(C)S(=O)(=O)c2ccccc2)O3)cc1 0.828
COC(=O)[C@]1(Cc2ccccc2CN=[N+]=[N-])N=C(c2ccc(OCCCO)cc2)O[C@@H]1c1ccccc1CN=[N+]=[N-] 0.139
COc1cc(O[C@@H]2O[C@H](CO[C@H]3OC[C@](O)(COC(=O)c4ccc(O)c(OC)c4)[C@H]3O)[C@@H](O)[C@H](O)[C@H]2O)ccc1O 0.323
C[C@@H]1CN([C@@H](C)CO)C(=O)c2cccc(NC(=O)CCCCCC(=O)Nc3ccccc3N)c2O[C@@H]1CN(C)CC1CCCCC1 -0.278
COc1ccc(S(=O)(=O)Nc2cccc3c2O[C@@H](CN(C)C(=O)Nc2ccccc2)[C@@H](C)CN([C@@H](C)CO)C3=O)cc1 -0.0223
Cc1ccc(S(=O)(=O)Nc2cccc3c2O[C@@H](CN(C)S(=O)(=O)c2cccs2)[C@@H](C)CN([C@@H](C)CO)C3=O)cc1 -0.365
C[C@H]1CN([C@@H](C)CO)C(=O)Cc2cc(NC(=O)Nc3ccc(F)cc3)ccc2O[C@H]1CN(C)S(=O)(=O)c1ccccc1 -0.124
O=C1O[C@@H](c2ccccc2)[C@@H](c2ccccc2)N2[C@@H](c3ccccc3OCCO)[C@]3(C(=O)Nc4ccc(C#CC5(O)CCCCCC5)cc43)[C@@H](C(=O)N3CCN(c4ncccn4)CC3)[C@H]12 -0.244
CC(C)(C)OC(=O)Nc1cccc(/C=N/NC(=O)CCCCCC(=O)Nc2ccccc2O)c1 -0.601
COc1ccc(C#Cc2ccc3c(c2)[C@]2(C(=O)N3)[C@H](C(=O)N3CCc4cc(OC)c(OC)cc4C3)[C@H]3C(=O)O[C@H](c4ccccc4)[C@H](c4ccccc4)N3[C@@H]2c2ccc(O)cc2)cc1 0.269
Cc1noc(C)c1NC(=O)Nc1ccc2c(c1)C(=O)N([C@@H](C)CO)C[C@@H](C)[C@H](CN(C)C(=O)NC(C)C)O2 -0.101
COC(=O)CCCCCCC(=O)N/N=C/c1ccc(O)c(O)c1O -0.105
C=CCN1C(=O)[C@]2(O[C@H](CCn3cc(CCO)nn3)[C@@H]([Si](C)(C)c3ccc(OC)cc3)[C@@H]2C)c2cc(N3CCOC3=O)ccc21 -0.00312
COc1ccc(NC(=O)N(C)C[C@H]2Oc3ccc(NS(=O)(=O)c4ccc(F)cc4)cc3C(=O)N([C@@H](C)CO)C[C@@H]2C)cc1 0.491
C[C@H]1CN([C@@H](C)CO)C(=O)c2cccc(NC(=O)NC3CCCCC3)c2O[C@H]1CN(C)CC1CCCCC1 -0.236
Cc1noc(C)c1S(=O)(=O)Nc1ccc2c(c1)CC(=O)N([C@@H](C)CO)C[C@H](C)[C@H](CN(C)C(=O)Nc1cccc3ccccc13)O2 -0.29
C[C@H]1CN([C@@H](C)CO)C(=O)c2cccc(NC(=O)Nc3ccccc3)c2O[C@H]1CN(C)C(=O)Nc1cccc2ccccc12 0.0743
C[C@@H]1CN([C@H](C)CO)C(=O)Cc2cc(NS(=O)(=O)c3ccc(F)cc3)ccc2O[C@@H]1CN(C)S(=O)(=O)c1ccc(F)cc1 -0.0534
O=C(N/N=C/c1ccc([N+](=O)[O-])s1)c1ccccc1O 0.165
Cc1ccc(S(=O)(=O)Nc2ccc3c(c2)C(=O)N([C@H](C)CO)C[C@H](C)[C@H](CN(C)S(=O)(=O)c2ccc(F)cc2)O3)cc1 0.151
O=C(N/N=C/c1cc(F)ccc1O)c1ccccc1O 0.293
O=C(/C=C/c1ccccc1)c1ccc(O[C@@H]2O[C@H](CO)[C@@H](O)[C@H](O)[C@H]2O)cc1O 0.0338
C[C@@H]1CN([C@@H](C)CO)C(=O)c2cccc(NC(=O)Nc3ccc4c(c3)OCO4)c2O[C@H]1CN(C)C(=O)Nc1cccc2ccccc12 0.0736
COc1cc(OC)c(/C=N/NC(=O)CCCCCCC(=O)Nc2ccccc2O)c(OC)c1 -0.14
C[C@@H]1CCCCO[C@H](CN(C)C(=O)Nc2cccc3ccccc23)[C@@H](C)CN([C@H](C)CO)C(=O)c2cc(NC(=O)Nc3ccc4c(c3)OCO4)ccc2O1 0.427
Cc1noc(C)c1S(=O)(=O)Nc1ccc2c(c1)C(=O)N([C@@H](C)CO)C[C@H](C)[C@H](CN(C)Cc1ccc(C(=O)Nc3ccccc3N)cc1)O2 -0.223
NCCCC[C@@H]1NC(=O)[C@@H]2C[C@H](C(=O)NCc3ccc(F)cc3)[C@H](c3ccc(O)cc3)N2C1=O 0.142
C[C@@H]1CN([C@H](C)CO)C(=O)c2cc(NC(=O)CCCN(C)C)ccc2O[C@H]1CN(C)Cc1ccc(C(=O)O)cc1 -0.213
COc1ccc(CN(C)C[C@H]2Oc3ccc(NC(=O)Cn4cnnn4)cc3CC(=O)N([C@@H](C)CO)C[C@@H]2C)cc1 -0.171
Cc1ccc(S(=O)(=O)N(C)C[C@H]2Oc3c(NC(=O)c4ccc(-c5nccs5)cc4)cccc3C(=O)N([C@H](C)CO)C[C@H]2C)cc1 -0.182
Nn1c(C(=O)N2CCCC2)nc2ccccc2c1=O 0.192
C[C@@H]1CN([C@@H](C)CO)C(=O)CCCn2cc(nn2)CO[C@@H]1CN(C)C(=O)C1CCCCC1 -0.464
O=C(O)CCCCCCC(=O)NN=C1CCCCCC1 -0.0992
Cc1noc(C)c1NC(=O)Nc1ccc2c(c1)CC(=O)N([C@H](C)CO)C[C@@H](C)[C@@H](CN(C)Cc1ccncc1)O2 -0.309
COc1ccc(S(=O)(=O)N(C)C[C@H]2Oc3ccc(NC(=O)Nc4c(C)noc4C)cc3CC(=O)N([C@@H](C)CO)C[C@H]2C)cc1 -0.281
Cc1ccc(S(=O)(=O)N(C)C[C@@H]2OCCCC[C@@H](C)Oc3ccc(NS(=O)(=O)c4ccccc4)cc3C(=O)N([C@H](C)CO)C[C@@H]2C)cc1 -0.0955
COc1ccc(S(=O)(=O)N(C)C[C@H]2Oc3c(NC(=O)NC4CCCCC4)cccc3C(=O)N([C@@H](C)CO)C[C@@H]2C)cc1 -0.0504
CC(C)(C)C(=O)CSc1nc2ccccc2c(=O)n1CC1CC1 -0.316
COc1ccc(NC(=O)Nc2cccc3c2O[C@H](CN(C)Cc2ccncc2)[C@@H](C)CN([C@@H](C)CO)C3=O)cc1 -0.239
C[C@@H]1CN([C@H](C)CO)C(=O)c2cc(NC(=O)CCCN(C)C)ccc2O[C@H]1CN(C)S(=O)(=O)c1ccc(Cl)cc1 -0.394
C[C@H](CO)N1C[C@H](C)[C@H](CN(C)C(=O)Nc2ccccc2)Oc2ccc(NC(=O)CCN3CCOCC3)cc2CC1=O -0.228
C[C@@H]1CN([C@H](C)CO)C(=O)CCCn2cc(nn2)CO[C@@H]1CN(C)C(=O)Nc1ccc(-c2cccs2)cc1 -0.273
O=C(O)CCCCCC(=O)N/N=C/c1ccco1 0.15
Cc1onc(-c2c(Cl)cccc2Cl)c1C(=O)N=S(C)(C)=O -0.447
O=C1C2CC3CC1CC(C(=O)O)(C3)C2 0.106
